An excerpt weighted towards active compounds, which were near 0.5% of everything screened.
Tat export inh: E. coli Tat export inhibitors, primary screen, MC4100, TorA-mCherry reporter, fluorescence, single point. inhibition, % at 10 µM. 340,000 compounds, 0.036% hits. AID 488895, 2010;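 active means mean replicate inhibition at least 50% and at least half of replicates individually reaching 50%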;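 further: exported cargo escapes ClpAP degradation while cytoplasmic cargo is degraded and loses fluorescence; 0% = median of neutral control wells and 100% = median of NaSCN control wells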
phage Ecoli inh: growth loss of phage-infected E. coli, primary screen, RecBCD inhibitor project, absorbance, with phage, HTS; 360,000 compounds, 0.26% hits; inhibition, % at 11.9 µM; AID 651602, 2012; in the data active means inhibition above about 11%
AddAB inh: growth inhibition of E. coli expressing H. pylori AddAB, primary screen, AddAB inhibitor project, absorbance; inhibition, % at 11.9 µM; AID 435030, 2010; 330,000 compounds, 0.29% hits; in the data active means inhibition above about 12%;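 further: 0% = vehicle wells of infected cells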
E coli growth-1: E. coli V3065 growth inhibition, primary screen, counter-screen for AddAB inhibitor project, absorbance, OD600; AID 449728, 2010; 330,000 compounds, 0.27% hits; inhibition, % at 11.9 µM; 18 h;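 active means inhibition above the campaign's mean inhibition across all tested compounds plus 3 SD, cut at about 9.9% in these data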;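 further: uninfected addAB+ strain grown without phage in ampicillin broth; 0% = DMSO wells and 100% = ciprofloxacin 0.95 µg/ml wells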
E coli growth-2: E. coli growth inhibition, primary screen, OD600 | Escherichia coli growth, 23 h; active compounds read low | OD600 absorbance (test concentration not listed) | 330,000 compounds, 0.21% hits;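 active means OD600 absorbance below the run mean of sample wells minus 3.6 SD, in any replicate, cut at about 0.56 in these data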
AddAB conf: growth loss of phage-infected E. coli expressing H. pylori AddAB, confirmation, AddAB inhibitor project, absorbance, E. coli V3065, T4 phage, triplicate; AID 488942, 2010; OD; T4 phage with gene 2 nonsense mutations; 880 compounds, 64% hits; inhibition, % at 11.9 µM; shares compounds with AddAB inh;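 active means mean inhibition above a set limit taken from the earlier primary screen, cut at about 13% in these data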;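 further: higher means less bacterial growth since AddAB block lets phage replicate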
RecBCD counter: growth loss of RecBCD+ E. coli with mutant T4 phage, counter-screen for AddAB inhibitor project, absorbance, V66 E. coli; OD growth; inhibition, % at 11.9 µM; AID 488955, 2010; shares compounds with AddAB inh; 880 compounds, 73% hits;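 active means mean inhibition above the mean of solvent-only control wells plus 3 SD, cut at about 4% in these data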;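 further: optical density read after an 18 h incubation at 37 °C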
bact viab count: bacterial viability inhibition counter-screen, confirmation, counter-screen for AddAB inhibitor project, absorbance | shares compounds with AddAB inh | absorbance (AddAB counterscreen) | inhibition, % at 11.9 µM | 880 compounds, 35% hits | AID 488956, 2010; in the data active means inhibition above about 25%
RecBCD conf: growth loss of phage-infected RecBCD+ E. coli, confirmation, RecBCD inhibitor project, absorbance, E. coli V66, T4 gene 2 phage; inhibition, % at 11.9 µM; 890 compounds, 45% hits; AID 651982, 2013; E. coli V66 + T4 2- phage, growth OD; shares compounds with phage Ecoli inh;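 active means mean inhibition over triplicates exceeding the hit threshold derived in the original primary screen, cut at about 11% in these data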
Ecoli viability: E. coli viability inhibition, counter-screen for RecBCD inhibitor project, absorbance, high throughput; shares compounds with phage Ecoli inh; absorbance (OD) growth; inhibition, % at 11.9 µM; 890 compounds, 29% hits; AID 651983, 2013; in the data active means inhibition above about 20%;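 further: E. coli strain V66 grown with compound alone and no phage infection; 0% = bacteria with DMSO vehicle only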
AddAB phage OD: growth loss of phage-infected AddAB-carrying E. coli, confirmation, counter-screen for RecBCD inhibitor project, absorbance, E. coli V3065, T4 phage; E. coli expressing H. pylori AddAB + T4 phage, OD growth; gene 2 mutant T4, recBCD-deleted host; inhibition, % at 11.9 µM; AID 651984, 2013; shares compounds with phage Ecoli inh; 890 compounds, 45% hits;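 active means mean inhibition above the solvent-only control wells' mean plus 3 SD, cut at about 22% in these data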;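 further: higher means less bacterial growth from phage killing when AddAB is blocked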
* hit, by the source's call; i = inactive; x = no result shown; + = active, no number; ! = a repeat was not active.

SMILES | Tat export inh | phage Ecoli inh | AddAB inh | E coli growth-1 | E coli growth-2 | others
CN1/C(=C\C=C\C2=[N+](C)c3ccc4ccccc4c3C2(C)C)C(C)(C)c2ccccc21 | x | x | 30* | 51* | x | AddAB conf=77*;RecBCD counter=66*;bact viab count=78*
COc1ccc(CC2=NCCc3cc(OC)c(OC)cc32)cc1OC | x | 4 | x | x | x
O=[N+]([O-])c1c(Cl)c(Cl)c(Cl)c(Cl)c1Cl | -5 | 1 | x | x | x
Cc1c2ccncc2c(C)c2c1[nH]c1ccccc12 | -10 | x | 13* | 14* | 0.42* | AddAB conf=9;RecBCD counter=0;bact viab count=11
CCCCCCCCC(=O)NCc1ccc(O)c(OC)c1 | 5 | 1 | 98* | 100* | 0.69 | AddAB conf=0;RecBCD counter=0;bact viab count=-3
CN(C)[C@@H]1C(=O)C(C(N)=O)=C(O)[C@@]2(O)C(=O)C3=C(O)c4c(O)cccc4[C@@](C)(O)C3C[C@@H]12 (stereo not given in full) | 147* | 102* | 94* | 100* | x | AddAB conf=101*;RecBCD counter=101*;bact viab count=101*;RecBCD conf=101*;Ecoli viability=102*;AddAB phage OD=101*
CN1C(=O)NC(=O)/C(=C\c2ccc([N+](=O)[O-])o2)C1=O | 0 | x | -2 | -4 | x
CCCC=C(CCC)C(NP(=O)(c1ccccc1)c1ccccc1)c1ccccc1 (stereo not given) | x | x | x | x | 0.69
Cc1[nH]c2ccc(OC(F)(F)F)cc2c1CCNCc1ccc(Cl)cc1 | -9 | 2 | x | x | 0.5*
Nc1nonc1C(=O)N/N=C/c1ccc([N+](=O)[O-])o1 | -16 | 18* | 17* | 8 | x | AddAB conf=99*;RecBCD counter=6.7*;bact viab count=16;RecBCD conf=8;Ecoli viability=5;AddAB phage OD=61*
COC(=O)C1=C(c2ccccc2OCc2ccccc2)CC2CCC1N2C(=O)NCc1ccc(OC)cc1 (stereo not given) | x | x | x | x | 0.71
CN(C)c1ccc(C=Cc2cc[n+](C)c3ccccc23)cc1 | x | x | x | x | 0.39*
COc1ccc(C(=O)OC2CC3CCC(C2)N3C)cc1OC (stereo not given) | x | x | x | x | 0.72
C[CH2][Hg][S]c1ccccc1C(=O)O | -126 | + | + | 101* | 0.06* | AddAB conf=+;RecBCD counter=+;bact viab count=98*;RecBCD conf=+;Ecoli viability=105*;AddAB phage OD=+
CN(C)C1(c2nnnn2-c2ccc(Cl)cc2)CCCCC1 | -2 | 3 | 10 | 1 | x
CCN1/C(=C\C=C\C2=[N+](CC)c3ccccc3C2(C)C)C(C)(C)c2ccccc21 | i | x | 35* | 30* | 0.53* | AddAB conf=51*;RecBCD counter=23*;bact viab count=46*
COC(=O)C1=C(c2c(C)noc2C)CC2CCC1N2C(=O)N1CCOCC1 (stereo not given) | x | x | x | x | 0.71
CNc1cc(Cl)c2nonc2c1[N+](=O)[O-] | -37 | 8 | x | x | 0.46*
C[C@@H]1O[C@@H](O[C@H]2C[C@@H](O)[C@]3(CO)[C@H]4[C@H](O)C[C@]5(C)[C@@H](C6COC(=O)C6)CC[C@]5(O)[C@@H]4CC[C@]3(O)C2)[C@H](O)[C@H](O)[C@H]1O (stereo not given in full) | 11 | 3 | 98* | 96* | x | AddAB conf=-3;RecBCD counter=-2;bact viab count=-4
CCn1nc(-c2ccccc2)nc2c(=O)n(C)c(=O)nc1-2 | -6 | x | 3 | 3 | 0.61
Fc1ccc(CNC2CN3CCC2CC3)cc1 (stereo not given) | -12 | 13* | -1 | -1 | 0.69 | RecBCD conf=-5;Ecoli viability=-4;AddAB phage OD=1
Oc1cc(Cl)c(Cl)c(Cl)c1Cl | -9 | 13* | x | x | x | RecBCD conf=14*;Ecoli viability=19;AddAB phage OD=17
C=CC1C[C@@]1(C)C(NP(=O)(c1ccccc1)c1ccccc1)c1ccccc1 (stereo not given in full) | x | x | x | x | 0.74
COC(=O)C1=C(c2cccc(C#N)c2)CC2CCC1N2C(=O)NCCNC(C)=O (stereo not given) | x | x | x | x | 0.68
COC(=O)C1=C(c2ccc(-c3ccccc3)c(F)c2)CC2CCC1N2C(=O)NCCCOC(C)C (stereo not given) | x | x | x | x | 0.69
SMILES | Tat export inh | phage Ecoli inh | AddAB inh | E coli growth-1 | E coli growth-2 | others
C[C@@]1(C(NP(=O)(c2ccccc2)c2ccccc2)c2ccccc2)CC1CCO (stereo not given in full) | x | x | x | x | 0.67
CN(C)[C@@H]1C(=O)C(C(N)=O)=C(O)[C@@]2(O)C(=O)C3=C(O)c4c(O)cccc4[C@@](C)(O)C3[C@H](O)C12 (stereo not given in full) | 150*! | 98* | 0 | 0 | x | RecBCD conf=101*;Ecoli viability=102*;AddAB phage OD=102*
COC(=O)C1=C(c2cccc(Cl)c2)CC2CCC1N2C(=O)NCC1CC1 (stereo not given) | x | x | x | x | 0.72
CC(N)CN1CCc2ccc(Br)cc21 (stereo not given) | x | x | x | x | 0.71
COC(=O)[C@@]1(Cc2ccc(F)cc2)C2c3cc(C(=O)N(C)C)[nH]c3CC2CN1C(=O)c1ccccc1 (stereo not given in full) | x | x | x | x | 0.66
CN(C)[C@@H]1C(=O)C(C(N)=O)=C(O)[C@@]2(O)C(=O)C3=C(O)c4c(O)cccc4[C@@](C)(O)[C@H]3C[C@@H]12 | x | x | -1 | -1 | x
CC(C)[C@@]1(NC(=O)C2CC3c4cccc5[nH]cc(c45)CC3N(C)C2)O[C@@]2(O)C3CCCN3C(=O)C(Cc3ccccc3)N2C1=O (stereo not given in full) | x | x | x | x | 0.7
CC(Cc1ccccc1)NC(=O)CCCCC(=O)NC(C)Cc1ccccc1 (stereo not given) | 1 | 14* | 0 | 0 | x | RecBCD conf=-3;Ecoli viability=-2;AddAB phage OD=-2
CN(C)c1ccc(C=C2C(=O)NC(=O)N(CCc3ccc(F)cc3)C2=O)cc1 | x | x | x | x | 0.72
Oc1cc(Cl)ccc1Oc1ccc(Cl)cc1Cl | 137* | 97* | 97* | 98* | 0.046* | RecBCD conf=99*;Ecoli viability=100*;AddAB phage OD=99*
COC(=O)C1=C(c2ccc(F)cc2OCc2ccccc2)CC2CCC1N2C(=O)NCc1ccc2[nH]ccc2c1 (stereo not given) | x | x | x | x | 0.74
Oc1c(Br)c(Br)c(Br)c(Br)c1Br | -2 | x | 18* | 15* | x | AddAB conf=22*;RecBCD counter=20*;bact viab count=21
Cc1nc2c(=O)n(C)c(=O)nc-2n(C)n1 | -16 | 42* | 41* | 42* | 0.049* | AddAB conf=48*;RecBCD counter=39*;bact viab count=42*;RecBCD conf=43*;Ecoli viability=48*;AddAB phage OD=61*
COC(=O)C1=C(c2ccc(Cl)c(C(F)(F)F)c2)CC2CCC1N2C(=O)NCCOc1ccc(OC)cc1 (stereo not given) | x | x | x | x | 0.7
COc1cc2c3c(c1OC)Oc1ccc(cc1)C[C@H]1c4c(cc(OC)c(OC)c4Oc4ccc(cc4)C[C@@H]3N(C)CC2)CCN1C | 54* | 1 | 3 | 0 | x
Cc1nn(Cc2ccccc2)c(C)c1C(=O)NCc1ccccc1 | 55* | 1 | 2 | 1 | 0.68
COC(=O)C1=C(c2ccc(F)cc2F)CC2CCC1N2C(=O)NCCO (stereo not given) | x | x | x | x | 0.69
C1=C(CCNCc2ccccc2)CCCC1 | -5 | 6 | 3 | -1 | 0.45*
COCCNC(=O)Cn1cc(C(=O)c2ccccc2F)c2ccccc21 | -1 | 44* | -2 | -1 | 0.65 | RecBCD conf=-2;Ecoli viability=-2;AddAB phage OD=-3
